Measurements as given in PubChem BioAssay AID2315 (National Center for Advancing Translational Sciences (NCATS), 2010).
Out of some 290,000 compounds screened, about 27,000 (9.3%) were called active. The sample holds actives, similar compounds and a random draw of the others, so the mix is not that of the screen. No stated cut-off is given here; in the data, active means inhibition mostly above about 28% (no sharp cut-off); inactive means mostly below about 43%.

Experiment: A qHTS for Small Molecule Inhibitors of Shiga Toxin; further: 0% is about no effect
Conditions: Vero cells, Shiga toxin protein synthesis inhibition reporter; at 38.7 µM, stronger effect = higher value

| Structure (SMILES) | inhibition |
| --- | --- |
| Cc1cccc(NC(=O)/C=C/c2ccc3c(c2)OCO3)n1 | 70.2% (active) |
| O=C(NCc1cccnc1)c1ccccc1NC(=O)c1c(F)cccc1F | -17.6% (inactive) |
| Cc1nc2ccccc2nc1N/N=C/c1ccc(O)cc1O | 55.6% (active) |
| CCOc1ccc(N(CC(=O)NCCc2ccc(F)cc2)S(=O)(=O)c2ccccc2)cc1 | 10.2% (inactive) |
| Cc1ccc(-c2cn3cc(C)ccc3n2)cc1 | -49.3% (inactive) |
| CSCC[C@H](NC(=O)N1CCn2c1nc1ccccc12)C(=O)NCc1ccc2c(c1)OCO2 | -0.771% (inactive) |
| O=C(CC1C(=O)NCCN1C(=O)c1ccc([N+](=O)[O-])cc1)Nc1cccc(Cl)c1 (stereo not given) | -30.7% (inactive) |
| Cc1nn2c(c1-c1ccccc1)N=C(c1ccco1)CC2c1ccccc1 (stereo not given) | 103% (active) |
| COCCNC(=O)CSc1nc2sccc2c(=O)n1-c1ccccc1 | -4.95% (inactive) |
| COc1cccc(/C=C2\Sc3ccc(C(=O)NCC4CCCO4)cc3N(C)C2=O)c1 (stereo not given) | 11.4% (inactive) |
| CCC(C)NC(=O)c1c(N)n(/N=C/c2cccs2)c2nc3ccccc3nc12 (stereo not given) | 107% (active) |
| CCOCCCNC(=O)C(NC(=O)CNC(=O)c1ccccc1)c1ccc(OC)cc1 (stereo not given) | -6.33% (inactive) |
| COc1ccc(NC(=O)CSCc2ccc([N+](=O)[O-])cc2)cc1OC | -3.27% (inactive) |
| O=C1COc2ccc(S(=O)(=O)Nc3ccc(OC(F)(F)F)cc3)cc2N1 | -4.37% (inactive) |
| CS(=O)(=O)N1CCN=C1SCc1ccc(F)cc1 | 9.38% (inactive) |
| CN(CCN1CCOCC1)Cc1nc(-c2ccc3c(c2)OCO3)no1 | 13.4% (inactive) |
| COc1ccc(-c2nn(CCC#N)cc2C(=O)Nc2ccc(C(C)=O)cc2)cc1 | 25.5% (inactive) |
| CCc1ccc(-c2nnn(Cc3nn[nH]n3)n2)cc1 | -3.04% (inactive) |
| O=C(COC(=O)c1cccc(Br)c1)Nc1cccc2c1C(=O)c1ccccc1C2=O | 31.4% (active) |
| C/C(=C\C(=O)c1ccccc1)Nc1cccc(O)c1 | 141% (active) |

| Structure (SMILES) | inhibition |
| --- | --- |
| Cc1ccc(-n2c(Cc3cccs3)nnc2SCC(=O)OC(C)C)cc1 | 8.05% (inactive) |
| O=C(COC(=O)c1ccccn1)Nc1cccc2ccccc12 | -15.8% (inactive) |
| OC(COc1ccc2ccccc2c1)CN1CCOCC1 (stereo not given) | 26.8% (active) |
| CCOC(=O)C1CCCN(CCSc2ccc(C)cc2)C1 (stereo not given) | 30% (inactive) |
| COc1ccc(N(CC(=O)Nc2ccc(F)c(F)c2)S(=O)(=O)c2c(C)[nH]c(=O)[nH]c2=O)cc1 | -5.76% (inactive) |
| Clc1nc(NC2CCCC2)nc(N2CCOCC2)n1 | 5.65% (inactive) |
| COc1ccccc1N=Nc1c(O)[nH]c(=S)[nH]c1=O | 29.2% (active) |
| Cc1ccc(-c2cn3cc([N+](=O)[O-])ccc3n2)cc1 | 190% (active) |
| O=C(NCc1cccc(Cl)c1)C1CCC(=O)N(C2CC2)C1 (stereo not given) | 1.78% (inactive) |
| Cc1cnc(C(=O)Oc2cccc(Cl)c2Cl)cn1 | -6.08% (inactive) |
| Cc1ccc(NC(=O)Cn2nc(C)c3ccccc3c2=O)c(C)c1 | 10.2% (inactive) |
| COc1cc(/C(=C/c2ccccc2)c2ccccc2)c2c(c1)oc1ccccc12 | -7.7% (inactive) |
| CCC(=O)N1CCc2cc(S(=O)(=O)CCC(=O)N3CCN(c4ccccc4F)CC3)ccc21 | 0.463% (inactive) |
| CC(=O)NC1CCN(CC(=O)Nc2nccs2)CC1 | -3.57% (inactive) |
| COCCn1c(SCC(=O)Nc2nc(C)cs2)nnc1C(C)C | -5.99% (inactive) |
| CCCCCCn1cc(C(=O)O)c(=O)c2cc(F)c(N3CCCCC3)cc21 | 33.7% (inactive) |
| Cc1cccc(C(=O)NC(=S)N(C)C2CCCCC2)c1 | 117% (active) |
| CCCc1nc(NCc2ccc3c(c2)OCO3)c2nnn(Cc3ccccc3Cl)c2n1 | 7.73% (inactive) |
| COc1ccc(-c2nnc(SCC(=O)c3cccs3)o2)c(OC)c1 | 150% (active) |
| COc1cccc(C(=O)Nc2ccc(N3CCN(C(=O)c4ccco4)CC3)cc2)c1 | 2.21% (inactive) |

| Structure (SMILES) | inhibition |
| --- | --- |
| CCOC(=O)c1ccc(NC(=S)N2CCN(c3ccccn3)CC2)cc1 | -8.31% (inactive) |
| Cc1ccc(CNC(=O)C2CCCN2S(=O)(=O)c2ccc3c(c2)C(C)(C)C(=O)N3C)cc1 (stereo not given) | -2.07% (inactive) |
| Cc1cc(-c2ccc(C)c(S(=O)(=O)NCCCN(Cc3ccccc3)C(C)C)c2)on1 | -6.03% (inactive) |
| Cc1ccc(NC(=O)NC(=O)CSc2nnc(-c3ccc(OC(F)F)cc3)n2N)c(C)c1 | 12.9% (inactive) |
| COc1ccc(NC(=S)N2CCC(NC(=O)c3cccc(F)c3)CC2)cc1 | -12.4% (inactive) |
| COC(=O)c1c(C)[nH]c(C)c1-c1ccc([N+](=O)[O-])cc1 | 21.5% (inactive) |
| Cc1ccccc1N1CC(c2nc3ccccc3[nH]2)CC1=O (stereo not given) | -11.9% (inactive) |
| Cc1nn(Cc2ccc(Cl)c(Cl)c2)c(C)c1NC(=O)c1cc(C2CC2)on1 | 12.5% (inactive) |
| CC(C)C[C@H](NC(=O)C1CCC(CNC(=O)[C@@H]2CCCN2C(=O)OC(C)(C)C)CC1)C(=O)O (stereo not given in full) | -6.01% (inactive) |
| CC(C)CNC(=O)C(=O)NCC(c1ccc2c(c1)OCO2)N1CCOCC1 (stereo not given) | -7.49% (inactive) |
| Nc1cc(N)nc(SCc2cccc(F)c2)n1 | 62.3% (active) |
| O=C(/C(=C/c1cccc(Cl)c1)c1nc2ccccc2[nH]1)c1ccccc1 | 37.9% (inactive) |
| CC(=O)Oc1ccccc1C(=O)Nc1ncc([N+](=O)[O-])s1 | 77.1% (active) |
| Cc1ccc(OCC(=O)Nc2ccccc2C(=O)NC2CC2)cc1C | -4.84% (inactive) |
| Cc1cnc(NC(=O)C2CCCC2)s1 | 28.6% (inactive) |
| COc1ccccc1CNS(=O)(=O)CC12CCC(CC1=O)C2(C)C (stereo not given) | -4.21% (inactive) |
| CCCCCc1c(C)nc(N2CCN(Cc3ccc4c(c3)OCO4)CC2)[nH]c1=O | 7.82% (inactive) |
| CCn1c(SCC(=O)Nc2ccc3c(c2)OCCO3)nnc1-c1ccncc1 | 24.3% (inactive) |
| CCN1CCN(C2CCCCC2NS(=O)(=O)c2ccc(Cl)cc2)CC1 (stereo not given) | -12.5% (inactive) |
| Cc1cc(C)nc(SCC(=O)c2ccc(Cl)cc2)n1 | -6.93% (inactive) |
